{
  "source": "PubChem BioAssay (Tox21)",
  "note": "Where “and” joins values, the source holds several entries; their conditions need not be identical. Equal entries are not always repeated. More than one record can exist for a structure, and the calls need not agree. Calls of active or inactive are those of the source. Entries that show only a call come without a potency. Calls come from the whole dose curve. Potency is the fitted concentration of half-maximal effect.",
  "data": [
    {"molecular_target": "Acetylcholinesterase (Homo sapiens) (UniProt P22303)", "sequence (P22303 whole entry, looked up)": "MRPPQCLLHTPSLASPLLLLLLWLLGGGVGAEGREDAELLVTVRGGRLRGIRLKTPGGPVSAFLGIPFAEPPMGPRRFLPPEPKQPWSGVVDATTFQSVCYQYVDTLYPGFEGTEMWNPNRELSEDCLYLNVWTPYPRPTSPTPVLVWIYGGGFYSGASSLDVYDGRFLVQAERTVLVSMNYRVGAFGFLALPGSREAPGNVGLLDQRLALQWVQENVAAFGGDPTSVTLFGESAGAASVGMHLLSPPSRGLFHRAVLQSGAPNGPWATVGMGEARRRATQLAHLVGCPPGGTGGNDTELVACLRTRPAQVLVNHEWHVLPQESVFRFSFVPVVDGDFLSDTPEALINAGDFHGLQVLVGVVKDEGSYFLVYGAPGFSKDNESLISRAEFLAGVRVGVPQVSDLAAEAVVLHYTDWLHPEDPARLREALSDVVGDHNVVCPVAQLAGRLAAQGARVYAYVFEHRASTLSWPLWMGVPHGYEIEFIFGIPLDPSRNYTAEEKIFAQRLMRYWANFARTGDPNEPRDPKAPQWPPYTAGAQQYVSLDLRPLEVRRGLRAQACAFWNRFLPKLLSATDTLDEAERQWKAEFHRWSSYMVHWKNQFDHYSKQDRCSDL", "assay": "Acetylcholinesterase (AChE) small molecule antagonists: enzyme-based qHTS assay (AID 1347397); note: nearly all actives have a fitted effect of over 55% in size", "details": "Potency: AChE enzyme activity inhibition; series mostly up to 115 µM", "excerpt": "National Center for Advancing Translational Sciences [NCATS]\nDivision of Preclinical Innovation [DPI]\nU.S. Environmental Protection Agency [EPA]\nNational Institutes of Environmental Health Sciences [NIEHS]\nNational Toxicology Program [NTP]\nU.S. Food and Drug Administration [FDA]\nAcetylcholinesterase (AChE) is the primary cholinesterase in the body that hydrolyzes a key neurotransmitter, acetylcholine. Inhibition of AChE activity can lead to neurotoxicity. The known inhibitors include organophosphorous pesticides (OP), chemical warfare agents, drugs, and various phytochemicals.\nAn enzyme-based assay with the recombinant human AChE and Amplite Colormetric acetylcholinesterase assay kit (AAT Bioquest, Sunnyvale, CA) was used to evaluate the chemicals in the Tox21 10K library that inhibit AChE activity. The assay uses 5, 5-dithiobis-(2-nitrobenzoic acid) (DTNB) to quantify the thiocholine produced from the hydrolysis of acetylthiocholine by AChE.\nTox21 Assay Protocol Summary:\nFor the enzyme-based AChE assay, recombinant human AChE (50 mU/mL) in 4 uL/well was dispensed into black, clear-bottom 1536-well plates using a Multidrop Combi dispenser (Thermo Scientific, MA). Then, 23 nL of compound or DMSO (vehicle control) was transferred into the assay plates by a Pintool Station (Wako Automation, CA). The plates were incubated for 30 min at room temperature, followed by the addition of 4 uL of colorimetric detection cocktail solution (DTNB, acetylthiocholine) into each well using a Flying Reagent Dispenser (Beckman Coulter, CA) and then 10 min incubation at room temperature.", "values": [
      {"smiles": "ClCc1ccccn1", "Potency": "inactive"},
      {"smiles": "C=CC(Cl)CCl", "note": "(stereo not given)", "Potency": "inactive"},
      {"smiles": "CCOP(=S)(OCC)SCn1c(=O)oc2cc(Cl)ccc21", "Potency": "inactive"},
      {"smiles": "O=[N+]([O-])c1ccc(Nc2ccccc2)cc1", "Potency": "inactive"},
      {"smiles": "C=C(C)C#N", "Potency": "inactive"},
      {"smiles": "[CH3][Sn]([Cl])([Cl])[Cl]", "Potency": "inactive"},
      {"smiles": "C[N+](C)(C)C", "Potency": "inactive"},
      {"smiles": "CC1(C)C(C(=O)OC(C#N)c2cccc(Oc3ccccc3)c2)C1(C)C", "note": "(stereo not given)", "Potency": "inactive"},
      {"smiles": "CCCCCCCC[N+](C)(CCCCCCCC)CCCCCCCC", "Potency": "79.5 µM (active) and inactive and 71 µM (active)"},
      {"smiles": "c1ccc(C2CO2)cc1", "note": "(stereo not given)", "Potency": "inactive"},
      {"smiles": "CC1CC(=O)O1", "note": "(stereo not given)", "Potency": "inactive"},
      {"smiles": "Oc1ccc(Cl)cc1Cc1ccccc1", "Potency": "inactive"},
      {"smiles": "O=[N+]([O-])/N=C1\\NCCN1Cc1ccc(Cl)nc1", "Potency": "inactive"},
      {"smiles": "CCC(=O)Nc1ccc(Cl)c(Cl)c1", "Potency": "inactive"},
      {"smiles": "CC1(C)Cc2cccc(O)c2O1", "Potency": "inactive"},
      {"smiles": "C[N+](C)(C)CC(=O)O", "Potency": "inactive"},
      {"smiles": "O=[N+]([O-])c1ccc(Cl)c([N+](=O)[O-])c1", "Potency": "inactive"},
      {"smiles": "N#Cc1cccnc1", "Potency": "inactive"},
      {"smiles": "CCCCSP(=O)(SCCCC)SCCCC", "Potency": "inactive"},
      {"smiles": "CC(C)Nc1nc(Cl)nc(NC(C)C)n1", "Potency": "inactive and 71 µM (active)"},
      {"smiles": "CC(C)Nc1ccc(Nc2ccccc2)cc1", "Potency": "inactive"},
      {"smiles": "N#CC(c1ccccc1)c1ccccc1", "Potency": "inactive"},
      {"smiles": "CCCCCCCCCC(CC)c1ccc(S(=O)(=O)O)cc1", "note": "(stereo not given)", "Potency": "57 µM (active) and 79.6 µM (active) and 47.4 µM (active)"},
      {"smiles": "CC(C)CON=O", "Potency": "inactive"},
      {"smiles": "O=C1Nc2ccc(Cl)cc2C(c2ccccc2)=NC1O", "note": "(stereo not given)", "Potency": "inactive"},
      {"smiles": "CC(C)COC(=O)c1ccccc1C(=O)OCC(C)C", "Potency": "inactive"},
      {"smiles": "ClC(Cl)=C(Cl)C(Cl)=C(Cl)Cl", "Potency": "inactive"},
      {"smiles": "C[C@]12CCC(=O)C=C1CC[C@@H]1[C@@H]2CC[C@@]2(C)[C@H]1CC[C@]2(C)O", "Potency": "inactive"},
      {"smiles": "Clc1cccc(C(Cl)(Cl)Cl)n1", "Potency": "inactive"},
      {"smiles": "ClC(Cl)(Cl)c1ccccc1", "Potency": "inactive"},
      {"smiles": "CC(C)=CC1C(C(=O)OCN2C(=O)C3=C(CCCC3)C2=O)C1(C)C", "note": "(stereo not given)", "Potency": "inactive"},
      {"smiles": "CCC/C=N/O", "Potency": "34.2 µM (active) and inactive"},
      {"smiles": "CNC(=O)CSP(=S)(OC)OC", "Potency": "inactive"},
      {"smiles": "N#CCCCCC#N", "Potency": "inactive"},
      {"smiles": "Clc1cccc(Cl)c1", "Potency": "inactive"},
      {"smiles": "Cc1cccc(N=Nc2ccc(N(C)C)cc2)c1", "Potency": "inactive"},
      {"smiles": "COC(=O)Nc1nc2ccccc2[nH]1", "Potency": "inactive"},
      {"smiles": "CS(=O)(=O)NC(=O)c1cc(Oc2ccc(C(F)(F)F)cc2Cl)ccc1[N+](=O)[O-]", "Potency": "inactive"},
      {"smiles": "CNC(=S)S", "Potency": "inactive"},
      {"smiles": "COP(=S)(OC)Oc1ccc(S(=O)(=O)N(C)C)cc1", "Potency": "inactive"}
    ]}
  ]
}
